Experiments:
Assay in all cases: growth AUC relative to DMSO control (median of replicates) (fraction); higher = more growth (less inhibition), active = hit call of the paper
Details in all cases: 20 µM; 24 h;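 active = AUC reduced over 20% with Padj below 0.05 in at least 2 of 3 replicates; inactive = otherwise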
Akkermansia muciniphila = system: Akkermansia muciniphila
How it was run: (§1)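 Gut bacterial monocultures were grown anaerobically at 37 °C in mGAM from a starting OD600 of 0.05 with 20 µM compound (1% DMSO), in round-bottom 96-well plates under pierced gas-permeable seals, and OD600 was read hourly for 24 h. With the minimum OD set to 0, area under the growth curve was normalised to the plate median of solvent-only wells, or to row and column medians on the industrial chemical plate. Each value is the median of three biological replicates grown on separate days.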

Bacteroides caccae = system: Bacteroides caccae
How it was run: as §1

Bacteroides clarus = system: Bacteroides clarus
How it was run: as §1

Bacteroides dorei = system: Bacteroides dorei
How it was run: as §1

Bacteroides stercoris = system: Bacteroides stercoris
How it was run: as §1

[1] = system: Bacteroides thetaiotaomicron
How it was run: as §1

Bacteroides uniformis = system: Bacteroides uniformis
How it was run: as §1

[2] = system: Bifidobacterium longum subsp. longum
How it was run: as §1

Clostridium difficile = system: Clostridium difficile
How it was run: as §1

Collinsella aerofaciens = system: Collinsella aerofaciens
How it was run: as §1

Measured: growth AUC

O=C(O)c1cccc2nnsc12
inactive: Akkermansia muciniphila 0.935 | Bacteroides caccae 0.996 | Bacteroides clarus 0.998 | Bacteroides dorei 0.964 | Bacteroides stercoris 0.963 | [1] 1.01 | Bacteroides uniformis 1.01 | [2] 1.03 | Clostridium difficile 0.99 | Collinsella aerofaciens 0.977

Cc1cc(N(C)C)nc(Cl)n1
inactive: Akkermansia muciniphila 0.999 | Bacteroides caccae 0.916 | Bacteroides clarus 1.02 | Bacteroides dorei 0.985 | Bacteroides stercoris 1.26 | [1] 1.02 | Bacteroides uniformis 0.98 | [2] 0.985 | Clostridium difficile 0.976 | Collinsella aerofaciens 0.977

CC(C)(NC(=O)NCc1ccccc1Cl)c1ccccc1
inactive: Akkermansia muciniphila 1.12 | Bacteroides caccae 1 | Bacteroides clarus 1.03 | Bacteroides dorei 0.925 | Bacteroides stercoris 0.951 | [1] 1.02 | Bacteroides uniformis 0.983 | [2] 1.08 | Clostridium difficile 1.01 | Collinsella aerofaciens 0.96

CNC(=O)Sc1ccc(OS(C)(=O)=O)cc1
inactive: Akkermansia muciniphila 0.955 | Bacteroides caccae 1.02 | Bacteroides clarus 0.858 | Bacteroides dorei 0.925 | Bacteroides stercoris 0.77 | [1] 0.848 | Bacteroides uniformis 0.953 | [2] 0.847 | Clostridium difficile 0.96 | Collinsella aerofaciens 1.01

CCN(CC)c1nc(C)cc(=O)[nH]1
inactive: Akkermansia muciniphila 1.08 | Bacteroides caccae 0.974 | Bacteroides clarus 1.03 | Bacteroides dorei 1.02 | Bacteroides stercoris 1.11 | [1] 0.996 | Bacteroides uniformis 0.961 | [2] 1.02 | Clostridium difficile 1.01 | Collinsella aerofaciens 1.01

FC(F)(F)/N=C1\SC(=Nc2ccccc2)N(c2ccccc2)\C1=N\C(F)(F)F
inactive: Akkermansia muciniphila 0.949 | Bacteroides caccae 0.933 | Bacteroides clarus 0.96 | Bacteroides dorei 0.947 | Bacteroides stercoris 0.925 | [1] 1.01 | Bacteroides uniformis 0.924 | [2] 1.03 | Clostridium difficile 0.984 | Collinsella aerofaciens 0.907

Reference: the supplement of paper PMC12669032
